Data published in PubChem BioAssay (NCI).
Compounds without any hit were thinned out: in the full panel of roughly 83,000, 20% have a hit.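 How to read the values: 0–100, growth inhibition (40 = 60% inhibited); 0, no net growth; -100 to 0, cell death (-40 = 40% of starting cells died; -100 = all dead).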 Calls of active or inactive are those of the source. Rule for the calls: active = growth percent below 10; inactive = the rest.

What was measured:
Experiment in all cases: NCI-60 one-dose screen, 48 h (100 = growth as untreated, 0 = no growth, -100 = all killed)
Settings in all cases: 10 µM unless noted
DU-145 prostate = system: DU-145 prostate
K-562 leukemia = system: K-562 leukemia
MALME-3M melanoma = system: MALME-3M melanoma
MDA-MB-231 breast = system: MDA-MB-231 breast
SF-268 CNS = system: SF-268 CNS
SF-295 CNS = system: SF-295 CNS
SF-539 CNS = system: SF-539 CNS
UACC-257 melanoma = system: UACC-257 melanoma
M14 melanoma = system: M14 melanoma
HCT-15 colon = system: HCT-15 colon
HT29 colon = system: HT29 colon
SNB-75 CNS = system: SNB-75 CNS
SNB-19 CNS = system: SNB-19 CNS
PC-3 prostate = system: PC-3 prostate
SK-MEL-5 melanoma = system: SK-MEL-5 melanoma
UACC-62 melanoma = system: UACC-62 melanoma
LOX IMVI melanoma = system: LOX IMVI melanoma
SK-MEL-28 melanoma = system: SK-MEL-28 melanoma
RXF 393 renal = system: RXF 393 renal
U251 CNS = system: U251 CNS

Measured: growth

COc1cc(OC)c(/C=C/c2cc[n+](C)c3ccccc23)c(OC)c1
active: K-562 leukemia 7.21% | MALME-3M melanoma 5.28% | SF-295 CNS -48.8% | UACC-257 melanoma -24.7% | HT29 colon 0.813% | SNB-75 CNS -13.8% | SK-MEL-5 melanoma -47.2% | LOX IMVI melanoma -74.2%
inactive: DU-145 prostate 18.5% | MDA-MB-231 breast 22.5% | SF-268 CNS 15.7% | SF-539 CNS 12% | M14 melanoma 36.2% | HCT-15 colon 90.9% | SNB-19 CNS 26.4% | PC-3 prostate 16.5% | UACC-62 melanoma 12.7% | SK-MEL-28 melanoma 24.8%

COc1cc(C2CC(=O)Nc3c2c(C)nn3-c2nc3ccccc3[nH]2)cc(OC)c1OC (stereo unspecified)
inactive: DU-145 prostate 119% | K-562 leukemia 99.7% | MALME-3M melanoma 106% | MDA-MB-231 breast 91.6% | RXF 393 renal 89.8% | SF-268 CNS 112% | UACC-257 melanoma 96.7% | M14 melanoma 92.3% | HCT-15 colon 101% | HT29 colon 109% | SNB-75 CNS 86.9% | SNB-19 CNS 93.4% | U251 CNS 102% | SK-MEL-5 melanoma 99.7% | UACC-62 melanoma 97.2% | SK-MEL-28 melanoma 103%

CCOC(=O)N1CCN(c2nc(Nc3cc(C)[nH]n3)c3ccccc3n2)CC1
inactive: DU-145 prostate 47.5% | K-562 leukemia 17.4% | MALME-3M melanoma 77.6% | MDA-MB-231 breast 63.7% | SF-268 CNS 42.6% | SF-295 CNS 36.5% | SF-539 CNS 46.8% | UACC-257 melanoma 65.7% | M14 melanoma 61.6% | HCT-15 colon 40.4% | HT29 colon 22.6% | SNB-19 CNS 89.2% | PC-3 prostate 57.2% | SK-MEL-5 melanoma 57.9% | LOX IMVI melanoma 24% | SK-MEL-28 melanoma 59.6%
active: SNB-75 CNS -21.2%

Cc1ccc(C2CC3c4ccccc4C2C2CCCCN32)cc1 (stereo unspecified)
inactive: DU-145 prostate 108% | K-562 leukemia 72% | MALME-3M melanoma 85.6% | MDA-MB-231 breast 109% | SF-268 CNS 90.1% | SF-295 CNS 78.4% | SF-539 CNS 91.4% | UACC-257 melanoma 59.9% | M14 melanoma 94.5% | HCT-15 colon 99.8% | HT29 colon 90.4% | SNB-75 CNS 69.9% | SNB-19 CNS 87.4% | PC-3 prostate 80% | SK-MEL-5 melanoma 76.4% | UACC-62 melanoma 99.3% | LOX IMVI melanoma 84.4% | SK-MEL-28 melanoma 96.4%

COc1ccc(/C=c2/c(=O)[nH]c3nc4sc(C)c(C)c4c(=O)n23)cc1
inactive: DU-145 prostate 92.6% | K-562 leukemia 81.6% | MALME-3M melanoma 92.6% | MDA-MB-231 breast 97.3% | RXF 393 renal 93.7% | SF-268 CNS 88.5% | SF-539 CNS 92.8% | M14 melanoma 96.2% | HCT-15 colon 73.2% | HT29 colon 88.1% | SNB-75 CNS 93.2% | SNB-19 CNS 88.4% | SK-MEL-5 melanoma 90.8% | UACC-62 melanoma 80.4% | LOX IMVI melanoma 91.1% | SK-MEL-28 melanoma 102%

COc1cccc2c1C(=O)c1c(O)c3c(c(O)c1C2=O)C[C@@](O)(/C(C)=N/NC(=O)c1ccc(Cl)cc1)C[C@@H]3OC1CC(N)C(O)C(C)O1 (stereo partly specified)
inactive: HCT-15 colon 16.4%
active: DU-145 prostate -0.501% | K-562 leukemia -19.5% | MALME-3M melanoma -74.6% | MDA-MB-231 breast -1.48% | SF-268 CNS -54.8% | SF-295 CNS -60.4% | SF-539 CNS -45.5% | UACC-257 melanoma -57.1% | M14 melanoma -60% | HT29 colon -42.6% | SNB-75 CNS -84.3% | SNB-19 CNS 5.54% | PC-3 prostate -36.5% | SK-MEL-5 melanoma -45.2% | UACC-62 melanoma -72.8% | SK-MEL-28 melanoma -32.3%

CCCCCC(=O)N(CCCC)CCCC
inactive: DU-145 prostate 120% | K-562 leukemia 94.8% | MALME-3M melanoma 96.8% | MDA-MB-231 breast 99.7% | SF-268 CNS 115% | SF-295 CNS 88.2% | SF-539 CNS 97.4% | UACC-257 melanoma 92.1% | M14 melanoma 104% | HCT-15 colon 96.8% | HT29 colon 111% | SNB-75 CNS 86.5% | SNB-19 CNS 92.9% | PC-3 prostate 99.8% | SK-MEL-5 melanoma 98.6% | UACC-62 melanoma 94.2% | LOX IMVI melanoma 110% | SK-MEL-28 melanoma 104%

COc1cccc(-n2cc(-c3nc(Nc4cc(C)[nH]n4)c4ccccc4n3)nn2)c1
active: SNB-75 CNS -10.2% | SK-MEL-5 melanoma -42%
inactive: DU-145 prostate 66.4% | K-562 leukemia 27% | MALME-3M melanoma 42.9% | MDA-MB-231 breast 63.4% | SF-268 CNS 64.1% | SF-295 CNS 37.7% | SF-539 CNS 52.9% | UACC-257 melanoma 83.4% | M14 melanoma 54.1% | HCT-15 colon 29.7% | HT29 colon 65.5% | SNB-19 CNS 73.1% | PC-3 prostate 55.3% | UACC-62 melanoma 50.8% | LOX IMVI melanoma 66.5% | SK-MEL-28 melanoma 64%

NC(CC(=O)O)C(=O)OCc1ccccc1 (stereo unspecified)
inactive: DU-145 prostate 109% | K-562 leukemia 106% | MALME-3M melanoma 81.1% | MDA-MB-231 breast 105% | SF-268 CNS 100% | SF-295 CNS 93.3% | SF-539 CNS 93.4% | UACC-257 melanoma 89.2% | M14 melanoma 104% | HCT-15 colon 95.1% | HT29 colon 115% | SNB-75 CNS 65.5% | SNB-19 CNS 101% | PC-3 prostate 103% | SK-MEL-5 melanoma 97.8% | UACC-62 melanoma 94.5% | LOX IMVI melanoma 107% | SK-MEL-28 melanoma 99.1%
